Source: PubChem BioAssay (several laboratories)
A selection: hits, their analogues and other compounds. The true share with any hit is near 3.8%.
rRNA inh HTS = inhibitors of bacterial rRNA selective over humanized ribosomes | E. coli WT GFP vs humanized-ribosome RFP mutants, fluorescence, 24 h; stronger effect = lower value; DMSO median 0, no signal -100 | GFP signal change (wild-type ribosome), % (concentration not given with the values) | 350,000 compounds, 1.6% hits | AID 720706;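 active = significant combined selectivity score with lowered wild-type GFP, culture density cut under 30%, mutant RFP and density less affected; inactive = any of these conditions unmet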
ADAM17 inh = inhibits human ADAM17; recombinant ADAM17, EDANS/DABCYL FRET peptide cleavage; inhibition, % at 6.95 µM; P78536; 370,000 compounds, 0.83% hits;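 active = inhibition above the mean of compounds lying between control limits plus 3 SD, set per campaign, cut at about 8.5% in these data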
ADAM10 inh = inhibits human ADAM10; recombinant ADAM10, EDANS/DABCYL FRET peptide cleavage, 3 h; O14672; 370,000 compounds, 0.62% hits; AID 720582; inhibition, % at 7 µM;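 active = inhibition above a per-campaign cutoff equal to the mean of compounds falling between control-based bounds plus 3 SD, cut at about 20% in these data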
FGF22 binding = FGF22 (human) thermal shift binding | activity (Tm shift, normalised), % at 9.99 µM | recombinant FGF22 thermal shift, SYPRO orange fluorescence; percent of sucrose octasulfate shift, DMSO zero | Q9HCT0 | 340,000 compounds, 1.5% hits;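 active = mean Tm shift, scaled 0 neutral to 100 positive control, at about 1.3% or above, every replicate too, limit read from the data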
Target sequence (Q9HCT0 whole entry, looked up): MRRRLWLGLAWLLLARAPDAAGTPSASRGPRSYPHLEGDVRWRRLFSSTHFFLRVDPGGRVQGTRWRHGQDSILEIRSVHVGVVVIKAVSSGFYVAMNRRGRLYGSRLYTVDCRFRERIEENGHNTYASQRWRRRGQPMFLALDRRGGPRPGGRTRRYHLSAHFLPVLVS
KLK7 zymogen act = activators of human kallikrein-7 zymogen | P49862 | purified proKLK7, EDANS-DABCYL substrate fluorescence; 100% is mature enzyme control, 0% vehicle | activation, % at 7 µM | 370,000 compounds, 0.9% hits | AID 652039;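 active = activation above the mean of all tested compounds plus 3 SD, computed per campaign excluding outliers beyond control limits, cut at about 13% in these data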
Target sequence (P49862 whole entry, looked up): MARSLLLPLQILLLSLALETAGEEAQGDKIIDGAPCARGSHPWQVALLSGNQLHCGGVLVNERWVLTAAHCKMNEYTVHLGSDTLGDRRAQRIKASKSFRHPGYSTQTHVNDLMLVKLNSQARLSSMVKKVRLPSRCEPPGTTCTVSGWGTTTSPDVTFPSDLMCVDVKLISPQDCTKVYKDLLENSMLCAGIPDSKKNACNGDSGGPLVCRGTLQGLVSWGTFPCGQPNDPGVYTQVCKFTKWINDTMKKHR
Of the large screens only hits and unclear results are named; the others gave an inactive call.

C[C@H]1CCCCO[C@H](CN(C)S(=O)(=O)c2ccccc2)[C@@H](C)CN([C@@H](C)CO)C(=O)c2cc(NC(=O)CCCN(C)C)ccc2O1	none (no result: ADAM17 inh, ADAM10 inh, KLK7 zymogen act)
O=C(NCC[C@@H]1CC[C@H](NC(=O)C2CCC2)[C@@H](CO)O1)c1cc(Cl)cc(Cl)c1	none (no result: ADAM17 inh, ADAM10 inh, KLK7 zymogen act)
O=C(CNC(=O)c1ccco1)OCc1ccc(C(=O)c2ccccc2)cc1	rRNA inh HTS -33
N#Cc1ccc2c(c1)nnn2-c1ccccc1	none
Cc1ccc2c(c1)NC(=O)c1cc([N+](=O)[O-])ccc1O2	none
O=C1CC(C(=O)Nc2cccc(F)c2)n2ncnc2N1 (stereo unspecified)	FGF22 binding 43.0
COc1ccccc1NC(=O)C1=C(C)NC(=O)NC1c1ccccc1[N+](=O)[O-] (stereo unspecified)	FGF22 binding 43 (no result: rRNA inh HTS)
O=C(N/N=C/c1cc(Br)c(O)c(Br)c1O)c1cccnc1	rRNA inh HTS -19.9
CCOC(=O)NCc1ccc(CNC(=O)OCC)cc1	none (no result: rRNA inh HTS, FGF22 binding)
Cc1nc(OCc2c(C)noc2C)c2ccccc2n1	FGF22 binding 43
COc1ccccc1C1NC(=O)NC(C)=C1C(=O)OC1CCCCC1 (stereo unspecified)	none
C[C@@H]1CCCCO[C@H](CN(C)C(=O)Nc2ccc(C(F)(F)F)cc2)[C@H](C)CN([C@H](C)CO)C(=O)c2cc(NS(=O)(=O)c3ccc(F)cc3)ccc2O1	none (no result: ADAM17 inh, ADAM10 inh, KLK7 zymogen act)
COc1ccc(NC2=C(C(C)=O)C(c3ccc(OC)c(OC)c3)C(C(C)=O)C(C)(O)C2)cc1 (stereo unspecified)	none (no result: rRNA inh HTS, FGF22 binding)
CCn1c(SCC(=O)N2CCCC2=O)nnc1-c1cccs1	none
OC[C@H]1[C@H](c2ccc(C#CC3(O)CCCC3)cc2)[C@H]2CN(Cc3ccncc3)CCCCN21	none (no result: ADAM17 inh, ADAM10 inh, KLK7 zymogen act)
COc1cc(C(=O)NC2CCCCC2)ccc1OCc1ccc(Cl)cc1Cl	FGF22 binding 43
CC1CCCCC12NC(=O)N(CC(=O)Nc1nccs1)C2=O (stereo unspecified)	FGF22 binding 43.1
C[C@H](CO)N1C[C@H](C)[C@@H](CN(C)C(=O)Nc2cc(F)ccc2F)Oc2cc(/C=C/c3ccccc3)ccc2S1(=O)=O	none (no result: ADAM17 inh, ADAM10 inh, KLK7 zymogen act)
COC(=O)/C(=C/Nc1cccc2ccccc12)[N+](=O)[O-]	rRNA inh HTS -20.6
COc1cccc(NC(=S)N(Cc2ccc(Cl)cc2)Cc2ccc(C(=O)O)cc2)c1	rRNA inh HTS -32.2
O=C(CN(Cc1ccccc1Cl)S(=O)(=O)c1ccc(Cl)cc1)N/N=C/c1ccc(C(=O)O)cc1	FGF22 binding 1.5
NC(=O)c1nsc(C(=O)N(c2ccccc2)C(C(=O)NC2CCCC2)c2ccncc2)c1N (stereo unspecified)	none
CCN(CC)c1ccc(C(=C2C=CC(=[N+](CC)CC)C=C2)c2ccccc2)cc1	rRNA inh HTS -56
CCN(Cc1ccccc1)S(=O)(=O)c1ccc(F)cc1	none
C/C(=N\NC(=O)c1ccc(O)cc1)c1cccc(NC(=O)c2ccc(Cl)cc2)c1	rRNA inh HTS -35
COCC(=O)N(C)C[C@H]1Oc2cc(C3=CCCC3)ccc2S(=O)(=O)N([C@H](C)CO)C[C@@H]1C	none (no result: ADAM17 inh, ADAM10 inh, KLK7 zymogen act)
C[C@@H]1CN([C@H](C)CO)C(=O)c2cc(/C=C/c3ccccc3)cnc2O[C@H]1CN(C)C(=O)c1cnccn1	none (no result: ADAM17 inh, ADAM10 inh, KLK7 zymogen act)
COc1cc(Cl)c(C)cc1NC(=O)CCN1C(=O)NC(C)(C)C1=O	FGF22 binding 43
CC1=C(C(=O)Nc2ccccc2)C(c2ccccc2[N+](=O)[O-])NC(=O)N1 (stereo unspecified)	FGF22 binding 43
CC(C)CCN1CCN(Cc2cccs2)CC1CCO (stereo unspecified)	FGF22 binding 43
COc1ccc(C(=O)COC(=O)c2ccccc2O)c(OC)c1	rRNA inh HTS -18
CCCC#Cc1cnc2c(c1)C(=O)N([C@@H](C)CO)C[C@H](C)[C@@H](CN(C)C(=O)C1CCC1)O2	none (no result: ADAM17 inh, ADAM10 inh, KLK7 zymogen act)
COC(=O)CNC(c1ccccc1)c1cc(Br)ccc1NC(C)=O (stereo unspecified)	FGF22 binding 43.1
CN(CCCC(=O)Nc1ccc(Br)cc1F)S(=O)(=O)c1ccccc1	rRNA inh HTS -22.1
O=C1N[C@@H](c2ccccc2)COCc2cn(nn2)CC[C@@H](Cc2ccc(C(F)(F)F)cc2)C(=O)N[C@@H](c2ccccc2)COCc2cn(nn2)CC[C@H]1Cc1ccc(C(F)(F)F)cc1	none (no result: ADAM17 inh, ADAM10 inh, FGF22 binding, KLK7 zymogen act)
Cn1c(=O)c2nc3ccccc3nc2n(C)c1=O	FGF22 binding 43
COCCNC(=O)C[C@@H]1CC[C@H]2[C@H](COc3ccc(NC(=O)c4cc(C)on4)cc3C(=O)N2C)O1	none (no result: ADAM17 inh, ADAM10 inh, KLK7 zymogen act)
Cn1c(-[n+]2c(-c3ccccc3)cc(-c3ccccc3)cc2-c2ccccc2)nc2c([N+](=O)[O-])cccc21	rRNA inh HTS -21.7
CC1(C)OC(=O)C2=C(C[C@@H](CCOCc3ccccc3)O[C@H]2c2ccc(F)cc2)O1	none (no result: rRNA inh HTS)
Cc1noc(C)c1NC(=O)Nc1ccc2c(c1)CC(=O)N([C@@H](C)CO)C[C@H](C)[C@@H](CN(C)S(=O)(=O)c1cn(C)cn1)O2	none (no result: ADAM17 inh, ADAM10 inh, KLK7 zymogen act)
COc1cccc(-c2ccc3c(c2)[C@@H]2[C@@H](CCN2S(=O)(=O)c2ccccc2OC)[C@@H](CO)N3)c1	none (no result: ADAM17 inh, ADAM10 inh, KLK7 zymogen act)
CN(C)CCN=Cc1c(O)n(Cc2ccccc2)c(=O)c2ccccc12	rRNA inh HTS -24.0
COc1ccc(C2=Nc3ccccc3NC(=O)C2N(C(=O)c2cnc(C)cn2)c2ccc(N3CCOCC3)cc2)cc1 (stereo unspecified)	none
O=C1CSC(c2ccccc2)N1c1ccc(-c2ccccc2)cc1 (stereo unspecified)	none (no result: rRNA inh HTS, ADAM17 inh, ADAM10 inh, KLK7 zymogen act)
Cc1ccc(NC(=O)CN(C)C(=O)c2ccc(S(=O)(=O)N(C)c3ccccc3)cc2)cc1	FGF22 binding 43.2
O=C(C[C@H]1CC[C@H](NC(=O)CC2CC2)[C@@H](CO)O1)NCc1ccccc1	none (no result: ADAM17 inh, ADAM10 inh, FGF22 binding, KLK7 zymogen act)
Cc1ccc(S(=O)(=O)N2CCN(Cc3ccsc3)CC2)cc1	FGF22 binding 43.0
OC[C@@H]1[C@@H](c2ccccc2)C2(CN(CC3CC3)C2)N1Cc1ccc(F)cc1	none (no result: ADAM17 inh, ADAM10 inh, KLK7 zymogen act)
COc1ccc(NC(=O)CN2CCN(S(=O)(=O)c3cccs3)CC2)cc1Cl	none
CCOC(=O)[C@@H]1[C@H]2COc3ccccc3[C@@H]2N2C(=O)N(c3ccc(Cl)cc3)C(=O)[C@]12C	FGF22 binding 43.6
CNS(=O)(=O)c1cccc(C(=O)OCC(=O)NC(C)CCc2ccccc2)c1 (stereo unspecified)	none
COc1cc(OC)cc(C(=O)Nc2cccc3ccccc23)c1	none
O=C(C1CC1)N1[C@H](CO)[C@@H](c2ccccc2)C12CN(CCC(F)(F)F)C2	none (no result: ADAM17 inh, ADAM10 inh, FGF22 binding, KLK7 zymogen act)
CCN(Cc1ccccc1)C(c1ccccn1)c1nnnn1C1CCCCC1 (stereo unspecified)	none (no result: rRNA inh HTS, FGF22 binding)
CC(C)C#Cc1ccc2c(c1)O[C@H](CN(C)C(=O)c1ccccn1)[C@@H](C)CN([C@H](C)CO)S2(=O)=O	none (no result: ADAM17 inh, ADAM10 inh, KLK7 zymogen act)
CC1(C)CC(NC(=O)c2ccc(F)cc2)CC(C)(C)N1	none
CC(=C/c1ccc(C(C)C)cc1)/C=N/NC(=O)c1ccncc1	FGF22 binding 43.3 (no result: rRNA inh HTS)
